From PubChem BioAssay AID504941 (Broad Institute, 2011)
Screen size: about 1,200 compounds; about 170 (14%) were called active. How the calls were made is not given here. Not all results are given here. Potency and affinity values are given separately.

assay: twin-arginine translocation blockade, bacterial reporter – cherry-pick, set 2, plate reader, dose response (AID 504941); settings: E. coli Tat transport reporter; series mostly up to 38 µM

outcome, inactive:
COc1ccc(OC)c(NC(=O)NCc2cccnc2)c1
CN(CC(=O)NCCN1CCOCC1)S(=O)(=O)c1ccc(Cl)cc1
Cc1cc(=O)[nH]c(Sc2c(-c3ccccc3)c3ccccc3[nH]c2=O)n1
CN1CCN(c2cc3c(cc2F)c(=O)c(C(=O)O)cn3CCF)CC1
CC(C(=O)NC1CCCC1)N1CCN(S(=O)(=O)c2ccc(C(C)(C)C)cc2)CC1 (stereo unspecified)
Cc1ccc(S(=O)(=O)N2CCC(C(=O)Nc3nnc(C)s3)CC2)cc1
O=C(CCSc1nnc(-c2ccco2)o1)N1CCOCC1
CCc1ccc(-c2cc(C(=O)Nc3ccc(S(=O)(=O)NC(C)=O)cc3)c3ccccc3n2)cc1
CC(=O)c1ccc(NC(=O)C2CCCN2S(=O)(=O)c2cccc3cccnc23)cc1 (stereo unspecified)
CN(c1ccccc1)S(=O)(=O)c1cccc(NC(=O)CN2C(=O)NC3(CCCC3)C2=O)c1
CC1(C)C2CCC1(C)C(NC(=O)/C=C/c1ccccc1)C2 (stereo unspecified)
COc1ccc(Nc2nc3ccccc3nc2-n2nc(C)cc2C)cc1
COc1ccccc1NC(=S)NC(=O)C(C)C
COc1cc(NC(=O)C2CCCCC2)c(OC)cc1NC(=O)c1ccco1
Cc1ccc(-c2cc(C(F)F)n3ncc(C(=O)Nc4ccc(S(=O)(=O)Nc5ccccc5C)cc4)c3n2)cc1
Oc1c(Cl)cc(Cl)cc1C1Nc2ccccc2-n2cccc21 (stereo unspecified)
O=C(Nc1ccc2c(c1)OCCO2)C1CCCN(S(=O)(=O)c2cccnc2)C1 (stereo unspecified)
O=C(c1cccnc1)C1CCCN(Cc2nc(Cc3ccccc3)no2)C1 (stereo unspecified)
CN1CCN(c2ccc(S(=O)(=O)N3CCCCC3)cc2NC(=O)c2cccc([N+](=O)[O-])c2)CC1
COc1c2ccoc2nc2c(OC)c(OC[C@@H](O)C(C)(C)O)ccc12
Cc1ccnc(SCC(=O)c2cccs2)n1
CC(=O)c1cc(CN2CCN(C3CCCCC3)C(CCO)C2)cs1 (stereo unspecified)
O=C1/C(=C/c2cccnc2)Oc2cc(OS(=O)(=O)c3ccccc3)ccc21
COc1cccc(NC(=O)c2cccc(C(=O)Nc3cccc(OC)c3)n2)c1
Cc1ccc(S(=O)(=O)NC(C)(C)CSc2nnc(Nc3ccccc3)s2)cc1
CN1CCC(=NNC(=O)C(=O)Nc2cccc(Br)c2)CC1
Cc1ccc(C)c(NC(=O)CN(C)C(=O)c2cccc(S(=O)(=O)N(C)C)c2)c1
Cc1ncc(CN2CCN(CCC(C)C)C(CCO)C2)s1 (stereo unspecified)
COc1ccc(C(=O)NC2(C(F)(F)F)C(=O)Nc3c2c(=O)[nH]c(=O)n3CCc2ccc(OC)c(OC)c2)cc1 (stereo unspecified)
CC(C)OCC(O)CN1CCN(CC(O)COc2ccc3c(c2)OCO3)CC1 (stereo unspecified)
CCCCN(C)C(=O)c1cc2cc([N+](=O)[O-])cc(OC)c2oc1=O
Cc1cccc(N(CC(=O)NC2CCCC2)C(=O)CCCC(=O)Nc2ccccn2)c1
CCCCn1c(N)c(N(CCOC)C(=O)COC(=O)C(C)Oc2ccc(Cl)cc2)c(=O)[nH]c1=O (stereo unspecified)
O=C(Nc1nnc(S(=O)(=O)N2CCCCCC2)s1)c1ccccc1Br
C=CCn1c(SCC(=O)NCc2ccc3c(c2)OCO3)nnc1-c1cccnc1
COC(=O)C[C@H]1c2cc(F)cc(F)c2S(=O)(=O)N1C1CCN(Cc2ccccc2)CC1
NC(=O)C1CCN(C(=O)c2ccco2)CC1
NC(=O)C1CCN(C(=O)CSc2nc3ccccc3o2)CC1
O=C(CCSc1ccccc1)N1CCN(C(=O)c2ccco2)CC1
O=C(CCc1nc2cccnc2n1Cc1ccccc1)N1CCOCC1
CN(Cc1ccccc1)c1ncnc2sccc12
COC(=O)c1sccc1NC(=O)c1ccc2c(c1)OCO2
Cc1ccccc1C(=O)N1CCC(C(=O)Nc2ccccc2Cl)CC1
Cc1ccccc1C(=O)N1CCN(c2ccc(NC(=S)NC(=O)c3cccs3)cc2)CC1
O=C(CC1SCCNC1=O)Nc1cccc(Cl)c1 (stereo unspecified)
COc1cccc(CN2CCN(Cc3cc(OC)c(OC)cc3[N+](=O)[O-])CC2)c1
COc1ccc(CCN2C(=O)CC(NNC(=O)c3ccc(F)cc3)C2=O)cc1OC (stereo unspecified)
Cc1cc(C(=O)NNC(=O)c2ccc(F)cc2)c(C)s1
Cc1nc(Cl)c(C(=O)NCc2ccccc2)c(C)c1Cl
Cc1nn(Cc2ccccc2)c(C)c1NC(=O)c1noc2c1CCc1ccccc1-2
CCOc1cccc(=O)c2c(C)n(-c3ccc(C(=O)O)cc3)c(C)c12
O=C(CCCc1ccccc1)Nc1ccc2c(c1)OCCO2
O=C(O)CC(NCc1ccco1)C(=O)OCCc1ccccc1 (stereo unspecified)
Cc1cc(C)c2oc(=O)cc(CN3CCN(Cc4ccc5c(c4)OCO5)CC3)c2c1
CCOC(=O)[C@H]1[C@H]2COc3ccc(Cl)cc3[C@@H]2N2C(=O)[C@H](C)NC(=O)[C@@]12C
C[C@H]1NC(=O)[C@@]2(C)[C@@H](c3ccccc3)[C@H]3COc4ccccc4[C@H]3N2C1=O
CC(=O)c1c(C)[nH]c(C(=O)CSc2nnc3ccccn23)c1C
CC(=O)Oc1ccc2c(c1)OC(c1ccccc1)CC21CC(C)(C)NC(=S)N1 (stereo unspecified)
C=CCC[C@H](Cc1ccc(F)cc1)C(=O)OC[C@@H](C)NC(=O)[C@H](CC=C)CC(=O)NCCO
Nc1nc2n(n1)C(c1cccc(Br)c1)CC(c1ccccc1)N2 (stereo unspecified)
COc1ccccc1N1CCN(CC(=O)Nc2ccc3c(c2)OCCO3)CC1
CC(Oc1ccc2c(-c3ccccc3)cc(=O)oc2c1)C(=O)NCCCN1CCOCC1 (stereo unspecified)
COc1cccc(CNC(=O)CN2C(=O)CCSc3ccc(S(=O)(=O)N4CCCC4)cc32)c1
Cc1ccc(NC(=S)NCCC2=CCCCC2)cc1
O=C(NCc1ccccc1)c1ccc(CS(=O)(=O)c2ccccc2)o1
CCC1CCCCN1Cc1nc2c(c(=O)n(C)c(=O)n2C)n1CCCc1ccccc1 (stereo unspecified)
